Data reported in PubChem BioAssay (EPA / NIEHS).
Results filed as inconclusive are left out. Calls of active or inactive are those of the source. Rule for the calls, unless noted: active = hit-call score of the fitted dose curve at least 0.9, where 1 is the maximum; inconclusive = response in the unintended direction; inactive = score below 0.9.

Assays:
[1] = CCTE_Deisenroth_AIME_384WELL_CTox_Active: Cytotoxicity Assessment (CTOX) in CCTE's 384-well Estrogen Receptor Transactivation Assay with AIME metabolic competence (metabolism positive), Deisenroth Lab (AID 2284037);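 note: chemicals first conditioned 2 h by alginate-bound induced rat liver S9 before cells; activity means signal loss indicating cell death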
Outline: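 Cytotoxicity in VM7Luc4E2 breast cells, 24 hour, measured as protease-substrate fluorescence loss, after 2-hour metabolic conditioning with induced rat hepatic S9 in alginate microspheres. Concentrations 0.002 - 200 uM, 10 points, bidirectional fitting.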

[2] = CCTE_Deisenroth_AIME_384WELL_CTox_Inactive: Cytotoxicity Assessment (CTOX) in CCTE's 384-well Estrogen Receptor Transactivation Assay without AIME metabolic competence (metabolism negative), Deisenroth Lab (AID 2284039);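 note: cell viability via live-cell protease substrate cleaved to fluorescent probe; cells exposed 24 h to medium preincubated 2 h with alginate-water beads without S9; loss of fluorescence signal means loss of viability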
Outline: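 Fluorescent protease-substrate viability readout after 24 h exposure of VM7Luc4E2 cells to conditioned medium. Chemicals (0.002–200 uM) first sat 2 h over alginate-water beads, no S9. Data fitted bidirectionally, loss of signal meaning viability loss.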

[3] = CCTE_Shafer_MEA_dev_firing_rate_mean: CCTE's Neural Network Formation Assay for Mean Firing Rate, Shafer Lab (AID 2284031; active = hit-call score of the fitted dose curve at least 0.9, where 1 is the maximum; inactive = score below 0.9;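 note: AUC of well mean spike rate recorded on DIV 5 7 9 and 12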;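 for AC50: curve fitted for loss of firing so AC50 reflects decreased mean firing rate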)
Outline: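 Developing rat cortical networks on MEA plates undergo 12-day compound exposure. Firing frequency, averaged across active electrodes, is integrated as area under the curve over four recording days, referenced to DMSO.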

SMILES: NC(=NCCCCCCN=C(N)/N=C(\N)Nc1ccc(Cl)cc1)/N=C(\N)Nc1ccc(Cl)cc1
- AC50 [1]: 59.5 µM (active)
- AC50 [2]: 46.8 µM (active)

SMILES: Cc1[nH]nc2c1N=C(c1ccccc1Cl)c1cc([N+](=O)[O-])ccc1N2
- AC50 [1]: 159 µM (active)
- AC50 [2]: 138 µM (active)

SMILES: O=C(OC(=O)C(F)(F)C(F)(F)F)C(F)(F)C(F)(F)F
- outcome [3]: inactive

SMILES: Cc1cc(Cc2cc(C)cc(C(C)(C)C)c2O)c(O)c(C(C)(C)C)c1
- AC50 [1]: 43.1 µM (active)
- AC50 [2]: 41.8 µM (active)

SMILES: CN(Cc1cnc2nc(N)nc(N)c2n1)c1ccc(C(=O)N[C@@H](CCC(=O)O)C(=O)O)cc1
- AC50 [3]: 0.123 µM (active)
